# Test results taken from PubChem BioAssay (NCI).
# This is part of a sample that, as a whole, favours compounds with a hit. Of some 79,000 tested, about 15% had one in any assay. Unmarked numbers belong to inactive results. Calls of active or inactive are those of the source. No stated cut-off is given here; in the data, active means growth inhibition above about 70%; inactive means the rest.
# Columns and labels:
# [1] = NCI Yeast Anticancer Drug Screen. Data for the rad52 strain (AID 147);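 further: 0% = growth of vehicle-treated control cultures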; conditions: S. cerevisiae rad52 mutant growth inhibition, active compounds read high
# How it was run: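 Here a repair-compromised yeast strain receives each compound; its growth is then quantified and normalised to vehicle-only controls.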
# [2] = NCI Yeast Anticancer Drug Screen. Data for the wt1 strain (AID 149);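 further: 0% = growth of vehicle-treated wt1 cultures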; conditions: S. cerevisiae wt1 strain (SPY 50644) growth inhibition, active compounds read high
# How it was run: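 wt1 yeast, compound-treated; % growth inhibition vs vehicle control.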
# [3] = NCI Yeast Anticancer Drug Screen. Data for the rad50EPP+ strain (AID 151);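 further: 0% = growth of vehicle-treated control cultures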; conditions: S. cerevisiae rad50 mutant strain, active compounds read high
# How it was run: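 Read-out is yeast growth inhibition relative to vehicle; cells used were the rad50EPP+ strain.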
# [4] = NCI Yeast Anticancer Drug Screen. Data for the mgt1 strain (AID 153); conditions: S. cerevisiae mgt1 mutant growth inhibition, active compounds read high
# How it was run: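 Measured: inhibition of mgt1 yeast growth by compound, normalized to vehicle-treated cultures.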
# [5] = NCI Yeast Anticancer Drug Screen. Data for the rad50 strain (AID 155);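 further: 0% = growth of vehicle-only cultures of the same strain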; conditions: S. cerevisiae rad50 strain growth inhibition, active compounds read high
# How it was run: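 Genetically altered yeast (DNA repair pathway); compound treatment; growth inhibition vs vehicle ctrl.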
# [6] = NCI Yeast Anticancer Drug Screen. Data for the mec2-1 strain (AID 157); conditions: S. cerevisiae mec2-1 strain, active compounds read high
# How it was run: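 Using mec2-1 yeast: add compound, measure growth, express inhibition versus vehicle-treated cultures.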
# [7] = NCI Yeast Anticancer Drug Screen. Data for the rad14 strain (AID 159);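 further: 0% = growth of vehicle-treated control cultures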; conditions: S. cerevisiae rad14 strain growth inhibition, active compounds read high
# How it was run: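 Test compounds were applied to a repair-deficient yeast strain. Its growth was then compared with that of cultures given vehicle alone, and inhibition was expressed relative to those controls.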
# [8] = NCI Yeast Anticancer Drug Screen. Data for the sgs1 mgt1 strain (AID 161);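 further: 0% = growth of cultures given vehicle only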; conditions: S. cerevisiae sgs1 mgt1 strain, active compounds read high
# How it was run: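 Yeast cells carrying a defined DNA-repair defect were exposed to test compounds. Growth inhibition was measured relative to vehicle-treated controls.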
# [9] = NCI Yeast Anticancer Drug Screen. Data for the cln2 rad14 strain (AID 165);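 further: 0% = growth equal to vehicle treated cultures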; conditions: S. cerevisiae cln2 rad14 strain, active compounds read high
# How it was run: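 Yeast strain cln2 rad14, bearing defects in cell cycle control and DNA repair, serves as the test system; values reflect growth inhibition compared with vehicle.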
# [10] = NCI Yeast Anticancer Drug Screen. Data for the bub3 strain (AID 167); conditions: S. cerevisiae bub3 mutant strain, active compounds read high
# How it was run: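 Yeast carrying a defined mutation is treated with each compound, and growth is compared with that of vehicle-exposed cells to give inhibition.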
# [11] = NCI Yeast Anticancer Drug Screen. Data for the wt2 strain (AID 169);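 further: 0% = growth of vehicle-treated yeast cultures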; conditions: S. cerevisiae wt2 strain growth inhibition, active compounds read high
# How it was run: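 Treated yeast vs. vehicle-treated yeast: growth inhibition determined.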
# [12] = NCI Yeast Anticancer Drug Screen. Data for the mlh1 strain (AID 171);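 further: 0% = growth of vehicle-treated control cultures of the same strain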; conditions: S. cerevisiae mlh1 strain growth inhibition, active compounds read high
# How it was run: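 A yeast strain with a defined genetic lesion serves as the test organism. Cultures receive compound or vehicle, and growth is measured.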
# [13] = NCI Yeast Anticancer Drug Screen. Data for the sgs1 strain (AID 173);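 further: 0% = growth of vehicle-only control cultures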; conditions: S. cerevisiae sgs1 mutant, active compounds read high
# How it was run: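 A genetically defined yeast mutant is incubated with the test compound, and its growth is compared to that of the same strain given vehicle.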
# [14] = NCI Yeast Anticancer Drug Screen. Data for the mlh1 rad18 strain (AID 175); conditions: S. cerevisiae mlh1 rad18 strain growth inhibition, active compounds read high
# How it was run: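 Steps: expose repair-defective yeast to compound; measure growth; express inhibition against vehicle-treated controls.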
# [15] = NCI Yeast Anticancer Drug Screen. Data for the rad18 strain (AID 177); conditions: S. cerevisiae rad18 mutant growth inhibition, active compounds read high
# How it was run: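 Measured value is growth inhibition of a yeast strain bearing a DNA repair alteration, referenced to vehicle-treated cells.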
# [16] = at 5.0 µM (retest, dose inferred, filed as 0.5)
# [17] = at 50.0 µM (retest, dose inferred, filed as 5.0)
compound,measurement,setting,value
CO[C@H]1C[C@](C)(O)Cc2cc3c(c(O)c21)C(=O)c1c(O)cc2c(c1C3=O)O[C@@H]1O[C@@]2(C)[C@H](O)[C@@H](N(C)C)[C@@H]1O,growth inhibition,[1]; at 1.2 µM,-22%
same,growth inhibition,[1]; at 3.7 µM,-13%
same,growth inhibition,[1]; at 11.0 µM,5%
same,growth inhibition,[1]; at 33.0 µM,60%
same,growth inhibition,[1]; at 100.0 µM,87% (active)
same,growth inhibition,[2]; at 1.2 µM,-38%
same,growth inhibition,[2]; at 3.7 µM,-38%
same,growth inhibition,[2]; at 11.0 µM,-39%
same,growth inhibition,[2]; at 33.0 µM,-44%
same,growth inhibition,[2]; at 100.0 µM,-37%
same,growth inhibition,[3]; at 1.2 µM,-28%
same,growth inhibition,[3]; at 3.7 µM,-5%
same,growth inhibition,[3]; at 11.0 µM,-9%
same,growth inhibition,[3]; at 33.0 µM,-12%
same,growth inhibition,[3]; at 100.0 µM,33%
same,growth inhibition,[4]; at 1.2 µM,-28%
same,growth inhibition,[4]; at 3.7 µM,-23%
same,growth inhibition,[4]; at 11.0 µM,-19%
same,growth inhibition,[4]; at 33.0 µM,-22%
same,growth inhibition,[4]; at 100.0 µM,-32%
same,growth inhibition,[5]; at 1.2 µM,-44%
same,growth inhibition,[5]; at 3.7 µM,-7%
same,growth inhibition,[5]; [16],-11%
same,growth inhibition,[5]; at 11.0 µM,17%
same,growth inhibition,[5]; at 33.0 µM,72% (active)
same,growth inhibition,[5]; [17],75% (active)
same,growth inhibition,[5]; at 50.0 µM,20.9%
same,growth inhibition,[5]; at 100.0 µM,85% (active)
same,growth inhibition,[6]; at 1.2 µM,-19%
same,growth inhibition,[6]; at 3.7 µM,-7%
same,growth inhibition,[6]; [16],-3%
same,growth inhibition,[6]; at 11.0 µM,-21%
same,growth inhibition,[6]; at 33.0 µM,-4%
same,growth inhibition,[6]; [17],-11%
same,growth inhibition,[6]; at 50.0 µM,-11.2%
same,growth inhibition,[6]; at 100.0 µM,-6%
same,growth inhibition,[7]; at 1.2 µM,-32%
same,growth inhibition,[7]; at 3.7 µM,-44%
same,growth inhibition,[7]; at 11.0 µM,-63%
same,growth inhibition,[7]; at 33.0 µM,-53%
same,growth inhibition,[7]; at 100.0 µM,-51%
same,growth inhibition,[8]; [16],-16%
same,growth inhibition,[8]; [17],-1%
same,growth inhibition,[8]; at 50.0 µM,14.3%
same,growth inhibition,[9]; [16],25%
same,growth inhibition,[9]; [17],31%
same,growth inhibition,[9]; at 50.0 µM,21.9%
same,growth inhibition,[10]; at 1.2 µM,-15%
same,growth inhibition,[10]; at 3.7 µM,-11%
same,growth inhibition,[10]; [16],-2%
same,growth inhibition,[10]; at 11.0 µM,-30%
same,growth inhibition,[10]; at 33.0 µM,-31%
same,growth inhibition,[10]; [17],15%
same,growth inhibition,[10]; at 50.0 µM,-10.6%
same,growth inhibition,[10]; at 100.0 µM,-20%
same,growth inhibition,[11]; at 1.2 µM,-19%
same,growth inhibition,[11]; at 3.7 µM,-21%
same,growth inhibition,[11]; at 11.0 µM,-26%
same,growth inhibition,[11]; at 33.0 µM,-19%
same,growth inhibition,[11]; at 100.0 µM,-12%
same,growth inhibition,[12]; at 1.2 µM,-42%
same,growth inhibition,[12]; at 3.7 µM,-38%
same,growth inhibition,[12]; at 11.0 µM,-14%
same,growth inhibition,[12]; at 33.0 µM,-36%
same,growth inhibition,[12]; at 100.0 µM,-22%
same,growth inhibition,[13]; at 1.2 µM,-28%
same,growth inhibition,[13]; at 3.7 µM,-28%
same,growth inhibition,[13]; at 11.0 µM,-24%
same,growth inhibition,[13]; at 33.0 µM,-7%
same,growth inhibition,[13]; at 100.0 µM,2%
same,growth inhibition,[14]; [16],-19%
same,growth inhibition,[14]; [17],0%
same,growth inhibition,[14]; at 50.0 µM,73.2% (active)
same,growth inhibition,[15]; at 1.2 µM,-27%
same,growth inhibition,[15]; at 3.7 µM,-27%
same,growth inhibition,[15]; at 11.0 µM,-29%
same,growth inhibition,[15]; at 33.0 µM,-27%
same,growth inhibition,[15]; at 100.0 µM,-18%
